Compounds with a hit are over-represented: about 4.2% of the library has one in this group of screens.
D1 ag – activates the human D1 dopamine receptor | P21728 | HEK293 T-REx D1 cells, calcium flux, agonist mode | activation, % at 2 µM | 360,000 compounds, 1% hits | AID 504660; in the data active = activation above about 30%; note: 0% is about no effect
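Inducible HEK293 T-REx D1 cells, force-coupled to calcium signalling, were plated at 4000 cells/well with tetracycline and held overnight at 30 C. After no-wash calcium dye loading, compound-evoked calcium rise over 180 s flagged agonists.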
TRPV1 potentiator – enhances activation of the human vanilloid receptor TRPV1 | Q8NER1 | TRPV1-expressing cells, Fluo-8 calcium influx, capsaicin EC20 potentiation | potentiation, % at 8.33 µM | 320,000 compounds, 0.02% hits | AID 540277; in the data active = potentiation above about 80%; inconclusive = between about 30% and that limit; note: 0% is about no effect
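TRPV1-expressing cells were cultured overnight at 35.5C and loaded with Fluo-8 calcium dye for 40 to 90 min at room temperature. After a 10 s baseline, compound was added and calcium influx was read kinetically for 3 min (ex 480/em 520 nm).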
TRPV1 ag – human TRPV1 agonism; 320,000 compounds, 0.19% hits; TRPV1-expressing cells, Fluo-8 calcium influx, agonist mode; Q8NER1; activation, % at 8.33 µM; in the data active = activation above about 80%; inconclusive = between about 30% and that limit; note: 0% is about no effect
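Cells expressing TRPV1 were dye-loaded with Fluo-8 and read kinetically: 10 s baseline, 3 min after compound (agonist portion), then 2 min after EC20 capsaicin (allosteric enhancer portion). Calcium-bound dye fluorescence at 480/520 nm.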
D1 antag – human D1 dopamine receptor antagonism | HEK293 TREx D1 cells, calcium flux, dopamine EC80; active compounds read low | activity change, negative = inhibition, % at 10 µM | 360,000 compounds, 3.2% hits; in the data active = activity change below about -30%; note: % is set by controls: 0 for no effect and ±100 for the full control effect
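Using tetracycline-induced force-coupled D1 Hek293 cells and a calcium dye, signals were followed for 180 s after compound, then for 180 s after EC80 dopamine, to detect inhibitors.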
D1 potentiator – human D1 dopamine receptor positive modulation. P21728. AID 504651. 360,000 compounds, 0.036% hits. HEK293 TREx D1 cells, calcium flux, dopamine EC20 potentiation. potentiation, % at 10 µM; in the data active = potentiation above about 30%; note: 0% is about no effect
The depositor's hits bear a star; ? = inconclusive; / = not tested or not shown.

SMILES | D1 ag | TRPV1 potentiator | TRPV1 ag | D1 antag | D1 potentiator
Cc1ccc(O)c(C(=O)c2cc(C#N)c(=O)n(Cc3ccccc3)c2)c1 | 5.6 | 5.0 | 2.4 | -0.3 | -1.9
Cc1cc(C(=O)NC2CCCc3c2cnn3-c2ccc(C(C)(C)C)cc2)nn1C (stereo not given) | 3.8 | -8.1 | 1.3 | -34.9* | 4.7
CCOc1ccc(C2=Nn3c(nnc3-c3ccco3)SC2)cc1 | 1.2 | -12.1 | 12.6 | -30.7* | -4.3
O=C(CSc1ncn[nH]1)Nc1ccc(S(=O)(=O)N2CCCC2)cc1 | 2.3 | 9.6 | -0.4 | -2.2 | 5.3
COc1ccc(-c2cc(C(=O)N/N=C(\C)c3cccnc3)c3ccccc3n2)cc1 | -0.1 | 12.3 | 0.0 | -57.5* | -3.2
CCc1ccc(NC(=S)NCc2cccnc2)cc1 | 0.9 | / | / | 3.1 | -2.0
CCCCn1c(CNC(=O)c2ccc(OC)cc2)nnc1SCC(=O)Nc1ccccc1 | 0.9 | / | / | -68.6* | -5.6
COc1ccccc1NC(=O)COC(=O)/C=C/c1ccccc1[N+](=O)[O-] | -0.9 | 5.9 | 5.8 | -9.9 | -5.0
O=C(NCc1ccc(F)cc1)C1CCCN(C(=O)Nc2ccc(F)cc2)C1 (stereo not given) | 3.0 | -14.6 | 26.3 | -85.9* | -2.2
CCc1ccccc1NC(=O)CN(c1ccccc1)S(=O)(=O)c1ccsc1C(=O)OC | 5.8 | / | / | 8.1 | -0.6
Clc1ccccc1-c1ccc2ncnc(NCc3cccs3)c2c1 | 15.3 | / | / | -41.8* | -9.2
C=CCn1c(SCC(=O)N2CCN(C(=O)c3ccco3)CC2)nc2sc(CC)cc2c1=O | -0.9 | -11.0 | -0.4 | -32.0* | -0.8
N#CC(C#N)=C(N)/C(C#N)=C/c1cc(O)c(O)c(O)c1 | 30.3* | 2.2 | 4.0 | -20.2 | 2.4
O=C(COC(=O)/C=C/c1ccc(C(F)(F)F)cc1)NC1CCCC1 | 5.4 | -8.0 | 10.9 | -49.1* | -7.6
CCOc1ccc(/C=C(\C#N)c2nc(-c3cc4ccccc4oc3=O)cs2)c(OCC)c1 | -0.4 | / | / | -14.8 | -0.6
O=C(NC(NC(=S)N1CCOCC1)C(Cl)(Cl)Cl)c1ccc(Cl)cc1 (stereo not given) | 18.1 | 0.5 | 83.0* | -20.4 | -10.4
CCOc1cc(/C=N/n2c(COc3ccccc3)n[nH]c2=S)ccc1O | 102.5* | ? | 1.0 | 0.1 | -4.0
CC(C)(C)c1cc(=O)[nH]c(SCc2ccccc2Cl)n1 | 6.4 | -3.6 | 0.7 | 9.7 | 5.2
CCCCc1cc(=O)oc2c(C)c(OCC(=O)N3CCC(C(=O)O)(c4ccccc4)CC3)ccc12 | 0.9 | -20.4 | 1.9 | -4.7 | -1.5
Cc1ccc(-n2nc3cc(C)c(NC(=O)COc4ccccc4)cc3n2)cc1 | 3.9 | / | / | -12.6 | 0.6
CC(C)c1ccc(NC2CCCN(C(=O)c3ccnc(Cl)c3)C2)cc1 (stereo not given) | -0.3 | -12.4 | 90.9* | 1.6 | 4.2
O=C(Cc1ccccc1)N(Cc1cccnc1)c1nc2c(F)cc(F)cc2s1 | 3.5 | / | / | / | -1.6
O=C(Nc1ccc(-c2nc3ccccc3s2)c(O)c1)c1ccc(Br)cc1 | -0.4 | / | / | -33.3* | 2.4
O=C(Nc1c(C(=O)N2CCN(c3ccccc3F)CC2)oc2ccccc12)c1ccc(Br)o1 | 1.1 | / | / | 10.1 | 0.3
COc1ccc(C)cc1NC(=O)c1cc(S(=O)(=O)N2CCN(c3cccc(C)c3C)CC2)ccc1F | -2.0 | / | / | -21.8 | -3.0
SMILES | D1 ag | TRPV1 potentiator | TRPV1 ag | D1 antag | D1 potentiator
Cc1cccn2c(=O)c3cc(C(=O)NC(C)C)n(C)c3nc12 | 2.3 | / | / | -23.0 | -4.4
CCOc1ccc(NC(=O)N2CC=C(c3c[nH]c4ccccc34)CC2)cc1 | 5.6 | / | / | -35.1* | -2.6
COc1ccc(C)cc1NC(=O)CN1CCN(C/C=C/c2ccccc2)CC1 | 38.0* | 19.4 | -2.0 | 4.6 | -7.2
COC(=O)c1sccc1NC(=O)Nc1cccc([N+](=O)[O-])c1 | 4.7 | -14.0 | ? | -38.1* | -3.7
CCn1cc(C(=O)NC2CCCc3c2cnn3-c2cccc(C)c2C)cn1 (stereo not given) | 40.4* | -9.1 | 15.1 | -20.6 | -7.0
CCOC(=O)C1=C(N)Oc2c(oc(CO)cc2=O)C1c1c(F)cccc1Cl (stereo not given) | 0.3 | 9.6 | -3.1 | -63.7* | 2.3
Cc1ccc(-c2nc3nc4ccccc4nc3n2Cc2ccco2)cc1 | 1.5 | -4.3 | 27.9 | -27.0 | -16.4
O=C1OC(CC(=O)N(Cc2nnc(-c3ccc(Cl)cc3)o2)C2CC2)c2ccccc21 (stereo not given) | 0.7 | 0.5 | 0.1 | -44.4* | /
CCOc1ccc(/C=C/c2nc(C#N)c(NC(C)CC)o2)cc1 (stereo not given) | 2.6 | / | / | -23.2 | 0.5
COc1cccc(CNC(=O)Nc2ccc3c(c2)N(C)C(=O)c2ccccc2S3)c1 | -2.2 | / | / | -11.5 | -2.1
CCOc1ccc2nc(NC(=O)c3nc(SCc4ccc(C)cc4)ncc3Cl)sc2c1 | 2.1 | / | / | -8.5 | -0.8
CCOc1ccc(NC(=O)CCC(=O)NNS(=O)(=O)c2ccccc2[N+](=O)[O-])cc1 | 224.0* | 3.9 | ? | 3.7 | -4.0
O=C(NC12CC3CC(CC(C3)C1)C2)c1ccc(Br)o1 | 8.7 | 0.8 | ? | -2.2 | -5.2
COc1ccccc1N1CCN(CCCCCCOc2ccc(F)cc2)CC1 | 7.9 | -0.8 | 0.6 | -44.9* | -20.8
NS(=O)(=O)c1cccc(NC(=O)CSc2nnnn2-c2ccccc2)c1 | 1.0 | 7.0 | 3.4 | 1.2 | 5.5
CCN(CC)CCCNC(=S)N1CCN(c2nc3ccccc3n2CC)CC1 | 1.3 | ? | 3.3 | -34.8* | -10.9
Cc1cccc(-n2cnc3cc(C(=O)NC4CCCCCC4)ccc32)c1 | 0.2 | / | / | 0.5 | 0.2
O=C(CSC(=S)N1CCCC1)N(Cc1nnc(-c2ccccc2Cl)o1)C1CC1 | 5.3 | 1.2 | 3.2 | -66.9* | /
O=C(NCCN1C(=O)S/C(=C\c2ccc(Cl)c([N+](=O)[O-])c2)C1=O)C1=COCCO1 | 8.1 | 11.1 | -5.1 | -56.9* | -5.8
CCOc1ccc(N2CC(NC(=O)c3ccc(Cl)cc3)CC2=O)cc1 (stereo not given) | -0.8 | / | / | / | -2.6
O=C(NNC(=O)c1ccc(Cl)cc1Cl)Nc1ccccc1 | 0.5 | 12.0 | 1.2 | -37.8* | -14.7
Cn1c2cc(Br)sc2c2cnn(Cc3c(F)cccc3Cl)c(=O)c21 | -0.3 | / | / | -93.6* | -0.5
CCOc1ccc(CNS(=O)(=O)c2c(C(=O)N3CCC(C)CC3)c(C)n(C)c2C)cc1OC | 2.4 | / | / | -9.7 | -0.7
CCOc1ccc(N2CC(O)(c3ccc(F)cc3)[N+]3=C2CCCC3)cc1 (stereo not given) | 3.6 | 2.0 | -1.4 | -44.2* | -4.4

High-throughput results deposited in PubChem BioAssay by National Center for Advancing Translational Sciences (NCATS).
